In all, about 310,000 compounds went through this assay and about 14,000 (4.5%) showed an effect of 50% or more. Effects have a minus sign here. The full list was thinned out, with strong results kept by preference.
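Note: peak tail current of the secondary pulse compared with the same well before compound.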

Chain of human ether-à-go-go-related gene (hERG) potassium channel (Q12809 whole entry, looked up): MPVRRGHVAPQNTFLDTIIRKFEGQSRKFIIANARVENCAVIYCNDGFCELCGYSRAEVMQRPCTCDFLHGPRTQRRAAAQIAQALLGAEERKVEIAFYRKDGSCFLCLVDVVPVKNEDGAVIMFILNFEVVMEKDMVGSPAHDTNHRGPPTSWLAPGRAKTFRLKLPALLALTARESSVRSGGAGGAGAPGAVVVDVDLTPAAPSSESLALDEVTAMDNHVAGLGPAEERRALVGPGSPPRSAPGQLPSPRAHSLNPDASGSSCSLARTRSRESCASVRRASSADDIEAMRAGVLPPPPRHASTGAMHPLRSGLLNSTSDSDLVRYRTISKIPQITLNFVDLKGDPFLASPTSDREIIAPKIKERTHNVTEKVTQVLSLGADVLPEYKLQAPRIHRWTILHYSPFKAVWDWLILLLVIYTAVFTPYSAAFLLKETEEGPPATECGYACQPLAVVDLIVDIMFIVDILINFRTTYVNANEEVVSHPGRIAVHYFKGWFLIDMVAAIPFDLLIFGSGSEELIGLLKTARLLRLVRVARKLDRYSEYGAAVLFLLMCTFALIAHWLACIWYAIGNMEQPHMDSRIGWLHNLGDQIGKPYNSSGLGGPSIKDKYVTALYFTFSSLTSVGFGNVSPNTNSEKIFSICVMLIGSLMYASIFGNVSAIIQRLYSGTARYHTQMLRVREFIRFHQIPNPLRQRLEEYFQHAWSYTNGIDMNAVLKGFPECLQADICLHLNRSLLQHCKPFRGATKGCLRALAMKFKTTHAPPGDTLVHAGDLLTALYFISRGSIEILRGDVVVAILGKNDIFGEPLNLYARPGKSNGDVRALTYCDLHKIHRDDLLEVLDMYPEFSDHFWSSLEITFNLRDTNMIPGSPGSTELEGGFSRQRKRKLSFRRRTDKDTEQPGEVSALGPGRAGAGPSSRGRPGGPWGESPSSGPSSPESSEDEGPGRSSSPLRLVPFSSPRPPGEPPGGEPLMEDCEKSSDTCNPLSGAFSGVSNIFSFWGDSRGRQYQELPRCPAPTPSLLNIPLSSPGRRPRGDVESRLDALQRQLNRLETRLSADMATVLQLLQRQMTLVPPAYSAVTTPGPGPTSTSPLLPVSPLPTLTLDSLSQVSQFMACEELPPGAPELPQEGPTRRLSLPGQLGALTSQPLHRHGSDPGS

This test addresses human ether-à-go-go-related gene (hERG) potassium channel (human, UniProt Q12809). In words: primary screen, population patch clamp on CHO cells stably expressing hERG; higher = less effect of the substance.
`COc1ccc(C(=O)N2CCN(c3ccccn3)CC2)cc1`: the “hERG current change (%, negative = inhibition) at 10uM” value is listed as 3.55%.
As for `COc1ccc(C(C)=O)cc1CSC(=N)N.Cl`, the “hERG current change (%, negative = inhibition) at 10uM” value was 9.4%.
Regarding `CCOC(=O)[C@H]1[C@H]2COc3cc(OC)ccc3[C@@H]2N2C(=O)CN(Cc3ccccc3)C(=O)[C@@]12C`, the “hERG current change (%, negative = inhibition) at 10uM” value is reported as -8.34%.
As for `CCc1nnc(NC(=O)CCN2C(=O)CCC2=O)s1`, the figure is -8.3%; as for `CCOc1ccc(NC(=O)CN(C)C(=O)c2cccnc2Sc2ccc(Cl)cc2)cc1OCC`, -52.4%; as for `COc1ccc(C(=O)NNC(=O)C(=O)N2CCCCC2)cc1OC`, 59.5%.
Consider `C=CCNc1ncnc2c1[nH]c1ccc(Cl)cc12`, for which the “hERG current change (%, negative = inhibition) at 10uM” value stood at -7.82%.
Next, `CCN(CC)CCNC(=O)c1cc(S(=O)(=O)N2CCc3ccccc32)cn1C`: -66.1%; `O=C(NCc1cccnc1)/C(=C/c1ccco1)NC(=O)c1ccccc1`: -58.6%; `N#Cc1cn(-c2ccccc2)nc1-c1ccccc1`: 0.313%.
As for `Nc1ccc(C(=O)N/N=C2\CCCc3c2[nH]c2ccccc32)cc1`, the figure is 16.2%; as for `Cc1ccc2c(c1)N(C(=O)CCC(=O)NCCCN1CCOCC1)CCO2`, 5.17%; as for `O=C(COC(=O)c1cc([N+](=O)[O-])ccc1N1CCOCC1)Nc1ccc(Cl)cn1`, -61.5%.
As for `CCCCCC(=O)N1CCN(S(=O)(=O)c2ccc3c(c2)OCCO3)CC1`, the “hERG current change (%, negative = inhibition) at 10uM” value is reported as -61%.
Regarding `Cc1ccc(S(=O)(=O)Nc2c(C)n(C)n(-c3ccccc3)c2=O)cc1C(=O)OC(C)C(=O)N(C)c1ccccc1` (centres unmarked), the “hERG current change (%, negative = inhibition) at 10uM” value is reported as -10.5%.
For `Cc1cc(N2CCCCCC2)nc2ccccc12.O=C(O)C(=O)O`, the “hERG current change (%, negative = inhibition) at 10uM” value is -56.1%.
Next, `O=C(NCc1ccc2c(c1)OCO2)c1nn(-c2ccccc2)c(=O)c2ccccc12`: -35.1%; `COc1ccc(C)cc1Cn1nnc2ccccc21`: -4.34%.
As for `CC(=O)Nc1ccc(S(=O)(=O)N(CCCN2CCOCC2)Cc2cccs2)cc1.O=C(O)C(=O)O`, the figure is -20.9%; as for `N#Cc1nc(-c2ccc(OCc3ccc(Cl)cc3)cc2)oc1NCCCn1ccnc1`, 5.77%.
Regarding `CN(C)CCCNC(=O)c1cc2sc3ccccc3c2s1.Cl`, the “hERG current change (%, negative = inhibition) at 10uM” value is reported as -64.7%.
As for `COCC(=O)Nc1nc2n(n1)C(c1ccccc1)CC(c1ccc(OC)cc1)N2` (centres unmarked), the figure is -3.73%; as for `Nc1nonc1C(=O)NCCNC(=O)c1cccs1`, -58.7%; as for `O=C(CCN1CCN(c2ccccc2)CC1)N/N=C/c1ccccc1O`, -16%.
Next, `O=C(CC1SC(=Nc2ccc3c(c2)OCCO3)NC1=O)Nc1ccc(F)cc1F` (centres unmarked): 8.62%.
`Cc1ccc(CN2CCNC(=O)C2CC(=O)NCC(F)(F)F)o1` (centres unmarked): the “hERG current change (%, negative = inhibition) at 10uM” value was 14.1%.
As for `CCc1ccc(Nc2n[n+](-c3ccccc3)c(-c3cccc(Cl)c3Cl)s2)cc1.[Cl-]`, the figure is -1.43%.
As for `Cc1cc(C)n(CC(O)COc2ccccc2C(=O)Nc2ccccc2)n1` (centres unmarked), the figure is -26.1%; as for `Cn1c(N/N=C/c2c[nH]c3ccccc23)nc2ccccc21`, -46.7%; as for `CCn1c(COc2ccc(C)cc2)nnc1SCc1ccc(C#N)cc1`, -59.6%.
For `COc1cc(OC)c2ccc(=O)oc2c1C(CC(=O)N1CCCC1)c1ccc(N(C)C)cc1` (centres unmarked), the “hERG current change (%, negative = inhibition) at 10uM” value is listed as 10.2%.
As for `CCOc1ccc(C(=O)Nc2ccccc2C(=O)O)cc1`, the figure is 8.2%; as for `Cc1ccc(NC(=O)CSc2ccc(-c3ccco3)nn2)c(C)c1`, -24.4%.
In the case of `COc1ccc(C(=O)C2CCCN(C(=O)Cn3cncn3)C2)cc1OC` (centres unmarked), the “hERG current change (%, negative = inhibition) at 10uM” value was 21.6%.
Turning to `CN1CCN(c2ccc(S(=O)(=O)N3CCCCC3)cc2NC(=O)c2ccc(C#N)cc2)CC1`, the “hERG current change (%, negative = inhibition) at 10uM” value is on record as -41.7%.
Next, `Cc1cccn2c(=O)c3cc(S(=O)(=O)c4ccccc4)c(=N)n(Cc4cccnc4)c3nc12`: -66.1%.
Regarding `O=C(NCc1ccco1)c1csc(Nc2ccccc2Cl)n1`, the “hERG current change (%, negative = inhibition) at 10uM” value is recorded as -63.1%.
Next, `Cc1ccc(C)c(CN2CCC(CNC(=O)Nc3ccc(Br)cc3F)CC2)c1`: -73.4%; `O=C(NC1CCCC1)C(c1cccnc1)N(C(=O)c1csnn1)C1CC1` (centres unmarked): 4.97%; `Cc1nc2ccccc2c(=O)n1NC(=O)/C=C/c1ccc(Br)cc1`: -1.3%.
Next, `CCc1noc(C)c1C(=O)OC(C)C(=O)Nc1ccccc1OC` (centres unmarked): -12.8%.
In the case of `O=C(c1ccc2c(=O)n3c(nc2c1)CCCCC3)N1CCCCC1`, the “hERG current change (%, negative = inhibition) at 10uM” value is 17.5%.
As for `OCC1(Cc2cccc(F)c2)CCN(Cc2ccc3cccc(F)c3n2)CC1`, the figure is -64.7%.
Next, `O=C1CN(c2ccc(Cl)cc2)C2(CCCCC2)S1`: 4.49%; `O=C(c1ccc(F)cc1)N1CCCC(c2nc(-c3cccs3)no2)C1` (centres unmarked): -18.5%; `CN1C(=O)c2ccccc2C(C(=O)O)C1c1cccc(F)c1` (centres unmarked): 0.483%.
Next, `CN1CCN(C(CNS(=O)(=O)c2cccs2)c2cccnc2)CC1` (centres unmarked): -21.4%; `CC(=O)N1c2ccc(S(=O)(=O)N(C)CC(=O)NC3CCCC3)cc2CC1C` (centres unmarked): -23.1%; `CN1CCN(c2ccc([N+](=O)[O-])c(Sc3nc4ccccc4[nH]3)c2)CC1`: -19.7%.
Take `Cc1ccccc1CNC(=O)Nc1cccs1`: the “hERG current change (%, negative = inhibition) at 10uM” value is listed as 3.67%.
In the case of `COc1cc(NC(=O)COC(=O)/C=C/c2ccc(Cl)cc2Cl)cc(OC)c1`, the “hERG current change (%, negative = inhibition) at 10uM” value is listed as 5.23%.
Next, `O=C(OC(C(=O)NC1CCCC1)c1ccccn1)c1cccs1` (centres unmarked): -3.4%; `CC(=O)OC1COC(n2ccc3cc([N+](=O)[O-])ccc32)C(OC(C)=O)C1OC(C)=O` (centres unmarked): -12.2%; `N#CCSc1nnc(COc2ccccc2)n1-c1ccccc1`: -10.7%.
As for `Cc1ccc(C)c(N=Cc2c(O)c3ccccc3oc2=O)c1`, the figure is 16.3%; as for `Cc1ccc(-c2csc3nc[nH]c(=O)c23)cc1`, 6.88%.
For `Cc1cc(C)c[n+](CC(=O)c2ccc(-c3ccccc3)cc2)c1.[Br-]`, the “hERG current change (%, negative = inhibition) at 10uM” value is on record as -45.3%.
For `CCc1cc2c3c(c1)C1(C(=O)N3C(C)(C)CC2C)C(C#N)=C(N)N2C(=C1C#N)Nc1ccccc12` (centres unmarked), the “hERG current change (%, negative = inhibition) at 10uM” value was found to be -1.49%.
For the compound `CCOCCn1c(CN2CCN(c3ccccc3)CC2)nc2c1c(=O)n(C)c(=O)n2C`, the “hERG current change (%, negative = inhibition) at 10uM” value is recorded as -22.1%.
Next, `COc1ccc(CNC(=O)CSc2n[nH]c(N)n2)cc1`: 20.1%; `COc1ccc(N(CC(=O)Nc2ccc(C)cn2)S(=O)(=O)c2c(C)noc2C)cc1`: -24.8%; `CN1CCN(C(=O)/C(=C/c2ccc(N(C)C)cc2)NC(=O)c2ccccc2)CC1`: -17.5%.
As for `O=C(CN1CCN(c2ccccn2)CC1)Nc1ccc(F)cc1.O=C(O)C(=O)O`, the figure is -47.2%; as for `Cn1cnc2c(oc3ccccc32)c1=O`, 9.26%.
On to `CCC(=NCCCN(CC)CC)c1c(O)n(C2CCCCC2)c(=O)[nH]c1=O`, for which the “hERG current change (%, negative = inhibition) at 10uM” value is -52.9%.
Consider `COc1ccc(C2=NC(CO)(CO)CO2)cc1`, for which the “hERG current change (%, negative = inhibition) at 10uM” value is listed as 19%.
On to `O=C(O)CN1CCN(c2ncc(C(F)(F)F)cc2Cl)CC1`, for which the “hERG current change (%, negative = inhibition) at 10uM” value is recorded as 11.6%.
As for `CC(Oc1cccc(Cl)c1)C(=O)Nc1cc(S(=O)(=O)N2CCOCC2)ccc1N1CCCC1` (centres unmarked), the “hERG current change (%, negative = inhibition) at 10uM” value is reported as -24.8%.
As for `S=C(NCc1ccc(Cl)cc1Cl)Nc1ccccc1`, the figure is 10.1%; as for `CCc1cccc(NC(=O)c2cnn(-c3ccccc3)c2C)c1`, -56%; as for `CCc1ccc2[nH]c(=O)c(CN(CCCO)C(=O)NCc3ccccc3)cc2c1`, -13%.
As to `Cc1ccc(C)c2[nH]c(=O)c(CN(Cc3ccco3)C(=O)Nc3ccccc3)cc12`, the “hERG current change (%, negative = inhibition) at 10uM” value was 1.89%.
For `Cc1cc(C)cc(N(CC(=O)N2CCC(C)CC2)S(=O)(=O)c2ccccc2)c1`, the “hERG current change (%, negative = inhibition) at 10uM” value is recorded as -70.3%.
Next, `CC(=O)Nc1ccc(C(=O)NNC(=O)c2cccc(C)c2)cc1`: -1.91%; `O=C(NC(=S)Nc1ccccc1N1CCCC1)c1ccc(-c2cccc([N+](=O)[O-])c2)o1`: -26.7%; `CCOc1ccc(CNc2nc3ccccc3n2CCN2CCOCC2)cc1.Cl`: -64.2%.
Regarding `CN(Cc1ccc(F)cc1)C(=O)c1cccc(OC2CCN(C3CCCC3)CC2)c1`, the “hERG current change (%, negative = inhibition) at 10uM” value is given as -61%.
In the case of `CCCC(=O)c1ccc(N2CCN(C(=O)c3ccccc3)CC2)c(F)c1`, the “hERG current change (%, negative = inhibition) at 10uM” value is recorded as -66.7%.
As for `O=C(COC(=O)c1ccc(F)c(S(=O)(=O)N2CCOCC2)c1)c1ccc(Cl)cc1`, the figure is -31.1%.
Turning to `COc1ccc(/C=C(/NC(=O)/C=C/c2ccccc2)C(=O)O)cc1`, the “hERG current change (%, negative = inhibition) at 10uM” value is 24.9%.
For `CC1(C)CC(=O)c2cc(OCC(=O)NCCN3CCOCC3)ccc2O1`, the “hERG current change (%, negative = inhibition) at 10uM” value was found to be 22.7%.
Next, `O=C1CC(c2ccccc2)c2ccccc21` (centres unmarked): 8.78%; `C(=NCCCN1CCOCC1)c1ccc2c(c1)OCO2`: 15.7%; `CC1CN(c2nc3ccccc3cc2-c2ccccc2)CC(C)O1` (centres unmarked): -1.86%.
Regarding `Cc1ccc2nc(NCc3ccccc3)c(C=NCc3cccnc3)c(=O)n2c1`, the “hERG current change (%, negative = inhibition) at 10uM” value is on record as 3.39%.
Turning to `CCOC(=O)CC(NS(=O)(=O)c1ccc2[nH]cc(C(=O)O)c(=O)c2c1)c1ccc(OCC)c(OC)c1` (centres unmarked), the “hERG current change (%, negative = inhibition) at 10uM” value stood at -1.02%.

The values above are taken from article PMC4336329 (PLoS ONE, 2015).
